Data taken from PubChem BioAssay AID602346 (Broad Institute, 2012).
Among all 340,000 compounds or so, about 1,200 (0.35%) were called active. No stated cut-off is given here; in the data, active means inhibition above about 50% (passing the limit was not always enough); inconclusive means no clear call, values can overlap the other calls; inactive means below about 31%. Only a selection was taken, and actives are over-represented in it overall.

Assay: HIV Vif self-association inhibitors, primary screen, imaging, HEK293T, single point (AID 602346)
Settings: HEK293T cells, Vif self-association by quenched fluorescence, 24 h, at 7.49 µM, hits give high values

| Compound | inhibition |
| --- | --- |
| N#CC(=C1CCCC1)c1nc(-c2ccc(Cl)cc2)cs1 | 3% (inactive) |
| COc1ccc(CNC(=O)[C@H](Cc2c[nH]c3ccccc23)NC(C)=O)cc1OC | -6.67% (inactive) |
| CC[C@]1(O)C[C@@H]2CN(CCc3c([nH]c4ccccc34)[C@@](C(=O)OC)(c3cc4c(cc3OC)N(C)[C@H]3[C@@](O)(C(=O)OC)[C@H](OC(C)=O)[C@]5(CC)C=CCN6CC[C@]43[C@@H]65)C2)C1 | 79.8% (active) |
| O=C(NCc1cccnc1)Nc1cccc(NC(=O)NCc2cccnc2)c1F | 56% (active) |
| CN(C)C(=O)c1cc(Br)ccc1Cl | 102% (active) |
| COc1ccc(-c2cc(C(F)(F)F)nc(S(C)(=O)=O)n2)cc1OC | 90.1% (active) |
| Cc1cccc(C)c1Cn1c(C)c(C(=O)NCc2cccc(Cl)c2)sc1=O | -0.663% (inactive) |
| CCOC(=O)c1ccc(N/C(=N/S(=O)(=O)c2ccccc2)c2ccccc2)cc1 | -4.64% (inactive) |
| C[C@H]1CN([C@@H](C)CO)C(=O)c2cc(C3=CCCCC3)cnc2O[C@@H]1CN(C)C(=O)Cc1ccccc1 | -21% (inactive) |
| CC(=O)Nc1cc(-c2ccccc2F)cn2c(-c3cccc(C(F)(F)F)c3)cnc12 | -25.4% (inactive) |
| O=C(NC(c1ccc(-c2ccccc2)cc1)c1cnccn1)C1CCN(CCOc2ccc(Cl)cc2Cl)CC1 (stereo unspecified) | 4.85% (inactive) |
| CC(C)=CCc1c(O)c(CC=C(C)C)c2occ(-c3ccc(O)cc3)c(=O)c2c1O | 6.99% (inactive) |
| CC(=O)Nc1cc(-c2ccc(N3CCN(C)CC3)cc2)cn2c(-c3ccc(F)cc3)cnc12 | -22.4% (inactive) |
| COc1ccc(NC(=O)c2cn(-c3ccccc3)nc2SC)cc1 | -9.63% (inactive) |
| NC(c1csc(NC(=O)Nc2ccccc2Oc2ccccc2)n1)c1ccccc1Cl (stereo unspecified) | -9.54% (inactive) |
| C=CCn1nc(C(=O)OCC)cc1-c1sc(NC(=O)c2ccccc2)nc1C | -3.36% (inactive) |
| Cc1cc(=O)[nH]c(SCC(=O)Nc2ccc(Br)cc2)n1 | -3.77% (inactive) |
| Cc1cccnc1C(NC(=O)C1CCN(Cc2ccc(Cl)c(Cl)c2)CC1)c1ccc(Cl)cc1 (stereo unspecified) | 11.5% (inactive) |
| COc1ccc(C(c2nnnn2C2CCCC2)N2CCN(C/C=C/c3ccccc3)CC2)cc1 (stereo unspecified) | 16.8% (inactive) |
| CCOC(=O)c1ccccc1NC(=O)COC(=O)C(Cc1c[nH]c2ccccc12)NC(C)=O (stereo unspecified) | 1.23% (inactive) |
| CCOC(=O)C(=Cc1ccccc1)C(=O)c1ccccc1 | -5.2% (inactive) |
| O=C(c1ccc(N2CCCC2=O)cc1)N1CCN(c2ccc(C(F)(F)F)cc2[N+](=O)[O-])CC1 | -4.95% (inactive) |

| Compound | inhibition |
| --- | --- |
| Cc1ccc2[nH]c(=O)c(-c3nc4c(C)cccn4c3NCc3ccco3)cc2c1 | -12.9% (inactive) |
| COc1ccc(OC)c(NC(=O)COC(=O)Cc2ccsc2)c1 | 9.67% (inactive) |
| CC1(C(=O)NCC2CCOCC2)Cc2c(-c3cccc(C(N)=O)c3)ccnc2O1 (stereo unspecified) | -1.25% (inactive) |
| COc1cc(NC(=O)c2ccccc2)c(OC)cc1NC(=O)Cc1ccccc1 | -4.83% (inactive) |
| O=C(O)c1ccc(N/N=C/c2cn(-c3ccccc3)nc2-c2cccs2)cc1 | -6.33% (inactive) |
| Cc1nc2c(OCc3ccc(Cl)cc3)cccn2c1N(C)Cc1cccs1 | -12.4% (inactive) |
| O=c1[nH]c(=O)n(Cc2ccco2)c2c1C(C(F)(F)F)(C(F)(F)F)N=C(c1ccco1)N2 | 51.3% (active) |
| CCOc1ccc(CCN2C(=S)N([C@@H](CC(C)C)CN3CCC[C@@H]3CN3C(=S)NC[C@@H]3Cc3ccc(O)cc3)C[C@@H]2CC(C)C)cc1 | 12.9% (inactive) |
| COc1cccc(-n2c(SCC(=O)c3c[nH]c4ccccc34)nc3ccccc3c2=O)c1 | -2.01% (inactive) |
| CCOc1ccccc1NC(=O)Cn1nnc(C(=O)NCc2cccs2)c1N | 62.1% (active) |
| Cc1nc2c(OCc3cccc(Cl)c3)cccn2c1N(C)CC1CC1 | -11.2% (inactive) |
| O=C(/C=C\c1cn(-c2ccccc2)nc1-c1cccs1)N1CCOCC1 | 87.7% (active) |
| CCOC(=O)[C@H]1Nc2ccc(Cl)cc2[C@@H]2[C@H]1C1CC(c3ccccc31)N2C(=O)OCc1ccccc1 (stereo partly specified) | 2.38% (inactive) |
| CC1(C(=O)Nc2cccc3cccnc23)CCN1C(=O)CCC1CCCC1 (stereo unspecified) | -1.65% (inactive) |
| CCCCN(C=O)c1c(CC)nc2c(OCCC3CCCCC3)cccn12 | -3.38% (inactive) |
| OC[C@@H]1CN(Cc2ccncc2)C[C@H](n2cnc3c(N4CCN(c5ccccc5)CC4)ncnc32)O1 | -25.2% (inactive) |
| CC(C)n1cnc2c(NCc3ccccc3)cc(OCC3CCN(C)CC3)cc21 | 78.2% (active) |
| CN(C)C(=O)c1cccc(-c2cnc3sc(NCc4ccc5c(c4)OCO5)nn23)c1 | -12% (inactive) |
| CC(=O)N(CC(O)CO)c1c(I)c(C(=O)NCC(O)CO)c(I)c(C(=O)NCC(O)CO)c1I (stereo unspecified) | 62% (active) |
| O=c1[nH]c2ccccc2n1C1CCN(CCOc2ccccc2)CC1 | -4.07% (inactive) |
| CCCc1ccc(OCc2ccc(C(=O)N/N=C/c3cccc([N+](=O)[O-])c3)o2)c(OC)c1 | 53.7% (active) |
| COc1ccc(NC(=O)C2Cc3c(-c4ccc5c(c4)OCO5)ccnc3O2)cn1 (stereo unspecified) | -5.58% (inactive) |

| Compound | inhibition |
| --- | --- |
| O=C(CCc1ccc(O)cc1)NN=Cc1cc(Br)ccc1O | -6.15% (inactive) |
| CN(C)C(=S)Nc1ccc(Br)cc1Cl | 1.91% (inactive) |
| O=C(NCc1cccc(Cl)c1)C1=CC=CN2CCS(=O)(=O)N=C12 | 52.6% (active) |
| O=C1C=C(NS(=O)(=O)c2ccccc2)C(=O)c2ccccc21 | 5.11% (inactive) |
| CC(C)Nc1nc(NCCOc2ccccc2Cl)c2sccc2n1 | -13.3% (inactive) |
| CCOC(=O)c1ccc(Nc2cc3ccccc3c(=O)[nH]2)cc1 | 9.05% (inactive) |
| COc1cccc(-c2cnc3c(NC(C)=O)cc(-c4cccc(NC(C)=O)c4)cn23)c1 | -4.77% (inactive) |
| Cc1ccc(C)c(N2CCN(S(=O)(=O)c3ccc4c(c3)oc(=O)n4C)CC2)c1 | -13.1% (inactive) |
| COc1ccc(-c2nc3cnccn3c2NC(C)(C)CC(C)(C)C)cc1O | -5.81% (inactive) |
| CCc1nc2ccc(C(=O)NCc3ccc(OC)cc3)cn2c1N(CC)Cc1cccc(Br)c1 | 4.42% (inactive) |
| CCCCC(=O)N(C)c1c(CC)nc2c(OCc3ccc(Cl)cc3Cl)cccn12 | 1.33% (inactive) |
| CCCOc1ccccc1C1CC(=O)Nc2cc3c(cc21)OCO3 (stereo unspecified) | -2.32% (inactive) |
| CC1(Oc2ccccc2-c2ccno2)CCN(Cc2ccc(-c3ccccc3)o2)C1 (stereo unspecified) | 4.47% (inactive) |
| COc1ccc(-c2ccc(C(=O)NCCN3CCOCC3)c3occc23)c(C)c1 | -8.68% (inactive) |
| O=C(CN1C(=O)c2cccc3cccc1c23)Nc1ccccc1 | 2.82% (inactive) |
| O=CNc1cc(-c2ccc(C(=O)N3CCOCC3)cc2)cn2c(-c3ccc(F)cc3)cnc12 | 6.34% (inactive) |
| CC1(C)CC(=O)C=C(NC2CC(C)(C)NC(C)(C)C2)C1 | 65.2% (active) |
| CCC(CO)Oc1cc(NC(=O)c2cccc3ccccc23)c2ncn(C(C)C)c2c1 (stereo unspecified) | 1.25% (inactive) |
| CC(=O)Nc1ccc(NC(=O)COc2ccccc2C(=O)Nc2cccc(Cl)c2Cl)cc1 | 146% (active) |
| Nc1c(N(Cc2ccco2)C(=O)c2cccc(F)c2)c(=O)[nH]c(=O)n1Cc1ccccc1 | 6.01% (inactive) |
| N#Cc1c(N)n(CCOC(=O)c2ccc(Cl)cc2)c2nc3ccccc3nc12 | -17.3% (inactive) |
| NC(=S)NN=Cc1ccc(OC(=O)COc2cc(Cl)c(Cl)cc2Cl)cn1 | 4.39% (inactive) |

| Compound | inhibition |
| --- | --- |
| Cc1cc2cc3n(c2nn1)N=C(Cl)CC3 | 29.1% (inactive) |
| COc1ccc(CC(N)c2csc(NC(=O)Cc3ccccc3)n2)cc1 (stereo unspecified) | -11.3% (inactive) |
| CC1(C(=O)Nc2cccc(Oc3ccccc3)c2)CCN1Cc1ccccc1Cl (stereo unspecified) | 1.11% (inactive) |
| COC(=O)Nc1nc2ccc(Sc3ccccc3)cc2[nH]1 | 57% (active) |
| O=C(NCc1cccnc1)c1cc(C2CCCCN2C(=O)CCc2ccccc2)on1 (stereo unspecified) | -0.0335% (inactive) |
| COc1ccc(-c2ccc(CN3C(CC(C)C)C(=O)N(Cc4cn(CC5CCCCC5)nn4)CCS3(=O)=O)cc2)cn1 (stereo unspecified) | -4.05% (inactive) |
| COc1ccc(NC(=O)ON=C2c3ccccc3-c3ccccc32)cc1 | -9.14% (inactive) |
| COc1ccccc1C(C)NC(=O)Cc1ccsc1 (stereo unspecified) | 98.8% (active) |
| Cc1nc2c(OCC(=O)C(C)(C)C)cccn2c1N(C)Cc1cccs1 | -0.585% (inactive) |
| O=C(NC1=CC(=O)c2ccccc2C1=O)c1ccccc1 | 120% (active) |
| COc1ccc(CN2CCN(Cc3ccc(OC)c(OC)c3OC)CC2)cc1 | -0.337% (inactive) |
| CCc1cc(-c2nnn(CCC3COCCO3)c2CC)ccc1-c1cn(Cc2ccc3ccccc3c2)nn1 (stereo unspecified) | -19.8% (inactive) |
| NC(c1ccccc1)c1csc(NC(=O)Nc2cccc(C(F)(F)F)c2)n1 (stereo unspecified) | 4.85% (inactive) |
| CC1(C)CC(=O)C=C(NCCCNC2CCCCC2)C1 | -5.64% (inactive) |
| O=C(NCc1nnnn1-c1ccc(Cl)cc1)c1ccc([N+](=O)[O-])o1 | 6.82% (inactive) |
| COc1ccc(Br)c(Cn2c(C)c(C(=O)NCc3cccs3)sc2=O)c1 | 1.02% (inactive) |
| Cc1ccc(NC(=O)Cn2nnc(C(=O)NCc3ccco3)c2N)c(C)c1 | -2.06% (inactive) |
| Cc1ccc(CNC(=O)c2ccc3c(c2)S(=O)(=O)c2ccccc2C3=O)cc1 | 5.37% (inactive) |
| COc1ccc(CN(C)C(=O)Cc2ccsc2)c(OC)c1OC | -9.61% (inactive) |
| C[C@H]([C@@H](O)[C@@H](O)[C@@H](C)C(C)(C)C)[C@H]1CC[C@H]2C3CC[C@H]4C[C@H](OS(=O)(=O)O)[C@@H](OS(=O)(=O)O)C[C@]4(C)[C@H]3CC[C@]12C (stereo partly specified) | 9.95% (inactive) |
